Screens (PubChem BioAssay)
In the library only some 1.7% were active in any assay of this set; here they are far more common.
GLP1R inv ag: qHTS of GLP-1 Receptor Inverse Agonists (Inhibition Mode). Glucagon-like peptide 1 receptor (Homo sapiens), P43220. HEK293 GLP-1R CRE-luciferase, luminescence, 24 h; GLP-1R form is constitutively active. Potency, µM (series often up to 38.3 µM), usual class: inhibitors. actives 1.6% (n = 410,000); also: nearly all actives have a fitted effect of over 55% in size
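Assay principle: reduced luminescence from a cAMP-responsive reporter in HEK293 cells co-expressing a constitutively active GLP-1R. Conditions: 24 hr compound incubation, 37 deg C, 5% CO2.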
GLP-1R agonist: qHTS of GLP-1 Receptor Agonists | actives 0.007% (n = 380,000) | HEK293 GLP-1R CRE-luciferase, luminescence, 4-6 h; cells express a hypersensitive GLP-1R form | Glucagon-like peptide 1 receptor (Homo sapiens), P43220 | Potency, µM (titrated, usually from 45.6 µM), usual class: activators
GLP1R cytotox: qHTS of GLP-1 Receptor Inverse Agonists: Cytotox Screen; HEK293 cAMP-luciferase reporter cells, luminescence, 24 h; Potency, µM (highest dose often 38.3 µM), actives largely listed as inhibitors; actives 0.13% (n = 410,000);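 also: loss of luciferase light is scored as toxicity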
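Compound-treated cells are incubated 24 hr at 37 deg C under 5% CO2 after a 12 hour attachment period, then luciferase detection reagent is added and luminescence is measured following 12 min at room temperature; lowered signal indicates toxicity.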
PTHR1 agonist: qHTS for PTHR1 Agonists: Primary Screen. actives 0.075% (n = 410,000). Potency, µM (series often up to 115 µM), actives largely listed as activators. HEK293 GP2 PTHR1 cells, GloSensor cAMP luminescence, 1 h. AID 743266, 2014; also: nearly all actives have a fitted effect of over 55% in size
Target sequence (Q03431 whole entry, looked up): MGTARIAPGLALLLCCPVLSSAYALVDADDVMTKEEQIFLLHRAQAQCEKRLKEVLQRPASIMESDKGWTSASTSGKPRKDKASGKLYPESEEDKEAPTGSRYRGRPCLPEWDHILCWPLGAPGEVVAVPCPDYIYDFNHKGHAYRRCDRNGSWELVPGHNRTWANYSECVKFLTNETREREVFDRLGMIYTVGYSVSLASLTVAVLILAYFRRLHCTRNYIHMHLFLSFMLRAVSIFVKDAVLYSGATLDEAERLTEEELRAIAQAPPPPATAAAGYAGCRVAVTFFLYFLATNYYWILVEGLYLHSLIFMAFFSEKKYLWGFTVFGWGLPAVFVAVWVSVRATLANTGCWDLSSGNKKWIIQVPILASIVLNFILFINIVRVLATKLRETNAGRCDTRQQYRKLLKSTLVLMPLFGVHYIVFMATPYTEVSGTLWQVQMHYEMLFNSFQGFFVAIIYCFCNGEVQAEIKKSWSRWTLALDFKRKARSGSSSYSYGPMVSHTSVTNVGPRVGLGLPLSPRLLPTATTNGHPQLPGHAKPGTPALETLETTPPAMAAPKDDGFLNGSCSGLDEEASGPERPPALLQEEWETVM
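HEK-293-derived GP2 cells expressing PTHR1 and a GloSensor cAMP reporter, 3,000/well, plated overnight, given luciferin plus IBMX (each 0.5 mM as added) for 1 h at 37 °C, then compound for 1 h at 37 °C. Luminescence was read after 15 min at room temperature.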
Large screens that a line does not name were inactive. Calls follow the shape of the dose curve; as a rule, active = well fitted curve in the direction sought with a large enough effect; inconclusive = small, poorly fitted or top-dose-only effect, or another doubt; inactive = no such curve, though single readings can be large; an effect the other way counts as inactive or inconclusive.

CCn1nc(-c2ccccc2)c(-c2ccccc2)c(C(=O)Nc2ccc(NC(C)=O)cc2)c1=O	none (no result: GLP-1R agonist)
Cc1oc2ncn(C)c(=O)c2c1C(=O)NC(C)c1ccccc1 (stereo unspecified)	PTHR1 agonist inconclusive (no result: GLP-1R agonist)
CCOC(=O)c1cc(-c2ccc(C)cc2)n(CCC(=O)Nc2ccc(C(C)C)cc2)c1C	GLP1R inv ag 2.5µM
Cn1c(NCC(O)c2ccccc2)nc2c1c(=O)n(Cc1ccc(Cl)c(Cl)c1)c(=O)n2C (stereo unspecified)	GLP1R inv ag 3.2µM
COc1ccc(-c2noc(CNS(=O)(=O)c3ccc(NC(C)=O)cc3)n2)cc1	none
Cc1ccc(-n2nc3c(=O)n(CCCC(=O)NCc4ccc(Cl)cc4)nc(C)c3c2C)cc1	GLP1R inv ag inconclusive
CCc1ccc(NC(=O)CSc2nccn2C2CCCC2)cc1	none (no result: GLP-1R agonist)
O=C(Nc1cc(-c2nc3ccccc3s2)ccc1Cl)c1cc2ccccc2o1	none (no result: GLP-1R agonist)
O=C(Cc1cccs1)Nc1nc2c(s1)CCCC2	none
COc1cc(OC)c(NC(=O)C(C)n2nc(-c3ccc(C)cc3)c3c(c2=O)CCCC3)cc1Cl (stereo unspecified)	GLP1R inv ag inconclusive (no result: GLP-1R agonist)
Cc1cccc2nc(-c3cccc(NS(=O)(=O)c4ccccc4)c3)cn12	none (no result: GLP-1R agonist)
O=S1(=O)N=C(Nc2nc3c(s2)CCCC3)c2ccccc21	GLP1R inv ag 4.47µM, GLP1R cytotox inconclusive
Cc1cccc(Nc2nc3c(s2)CCCC3)c1	GLP1R inv ag inconclusive, GLP1R cytotox inconclusive
CC(C(=O)Nc1ccc2c(c1)OCO2)N(C)CC(=O)Nc1ccc(Cl)cc1 (stereo unspecified)	GLP1R inv ag inconclusive
CCC(C(=O)Nc1cc(OC)ccc1OC)n1nc(-c2ccccc2)c2c(c1=O)CCCC2 (stereo unspecified)	GLP1R inv ag 12.6µM (no result: GLP-1R agonist)
O=C(C1=COCCO1)N1CCN(C(c2ccccc2)c2ccccc2)CC1	GLP1R inv ag 10µM
O[C@@H]1CN(CC2CCCCC2)[C@@H](c2ccccc2)C[C@H]1n1cc(-c2ccc(F)cc2)nn1	GLP1R inv ag 3.98µM, GLP1R cytotox inconclusive
COc1cccc(-c2nn(C)c3sc(C(=O)NCCCN(C)Cc4ccccc4)cc23)c1	GLP1R inv ag 5.62µM, GLP1R cytotox inconclusive
CCOc1ccc(C(=O)Nc2ccc3oc(-c4ccc(C)cc4C)nc3c2)cc1Br	none (no result: GLP-1R agonist)
Cc1onc(-c2ccccc2)c1C(=O)NC(=S)NNC(=O)c1ccccc1O	GLP1R inv ag 2.8µM, GLP1R cytotox inconclusive
Cc1ccc(OCC(O)Cn2c(=N)n(CCN3CCCCC3)c3ccccc32)cc1 (stereo unspecified)	GLP1R inv ag inconclusive, GLP1R cytotox inconclusive
COC(=O)c1sccc1S(=O)(=O)N(CC(=O)Nc1cccc(C)c1C)c1ccc(C)c(C)c1	GLP1R inv ag 11µM (no result: GLP-1R agonist)
COc1cc2c(cc1OC)/C(=C/c1ccc(Br)cc1)C(=O)OC2	GLP1R inv ag 11µM
Cc1cccc(-n2c(Cc3ccccc3)nnc2SCc2nc(-c3cccs3)no2)c1	GLP1R inv ag inconclusive (no result: GLP-1R agonist)
CCOC(=O)Cn1nc(-c2ccccc2)c2cnc3ccc(OCC)cc3c21	none
Cc1ccc(/C=C/c2onc(C)c2S(=O)(=O)N2CCC(C(=O)Nc3ccc(C)c(N(C)C)c3)CC2)cc1	GLP1R inv ag inconclusive (no result: GLP-1R agonist)
COc1cc(NC2c3ccccc3C(=O)N2Cc2ccccc2Cl)cc(OC)c1 (stereo unspecified)	GLP1R inv ag 10µM
CCn1nc(-c2ccccc2)c(-c2ccccc2)c(C(=O)Nc2nc(C)c(C(C)=O)s2)c1=O	GLP1R inv ag 4.5µM (no result: GLP-1R agonist)
O=C(CN1CCN(CC(=O)Nc2ccc(OCc3ccccc3)cc2)CC1)Nc1ccc(F)cc1	GLP1R inv ag 8.9µM
Nc1nc(Sc2ccc([N+](=O)[O-])c3nonc23)c2[nH]cnc2n1	GLP1R inv ag inconclusive, GLP1R cytotox 8.9µM
CN(C)CCN1C(=O)C2C(C(=O)Nc3cc(Cl)cc(Cl)c3)C3C=CC2(O3)C1C(=O)NC1CCCCC1 (stereo unspecified)	GLP1R inv ag 10µM
CC(C)c1ccc(C2Sc3ccccc3NC3=C2C(=O)c2ccccc23)cc1 (stereo unspecified)	GLP1R inv ag 8.9µM (no result: GLP-1R agonist)
Cc1ccccc1CN1CCCN(CC(=O)Nc2ccc(F)cc2)S1(=O)=O	GLP1R inv ag inconclusive (no result: GLP-1R agonist)
Cc1ccc(C)c(N(C)C(=O)c2cn(C)c(=O)c3ccccc23)c1	GLP1R inv ag 6.31µM (no result: GLP-1R agonist)
Cc1ccccc1Nc1c(-c2cccnc2)nc2cccc(C)n12	none
CCc1ccccc1NC(=O)c1cc(S(=O)(=O)N(CC)c2ccccc2)ccc1F	GLP1R inv ag 11µM (no result: GLP-1R agonist)
COc1ccc(NC(=O)C2=C(C)C(=O)OC23CCN(C(C)C)CC3)cc1Cl	none (no result: GLP-1R agonist)
CCC(O)c1cnc(OCc2ccccc2)nc1OCc1ccccc1 (stereo unspecified)	GLP1R inv ag 10µM
Cc1ccc(-c2cc3ccccc3nc2N2CCOCC2)cc1	GLP1R inv ag inconclusive
N#CC(c1ccc(Cl)cc1)c1ccc2c(C(F)(F)F)cc(C(F)(F)F)nc2n1 (stereo unspecified)	GLP1R inv ag 7.08µM, GLP1R cytotox 7.94µM
O=C(COc1ccc(/C=N/NS(=O)(=O)c2ccccc2)cc1)NCc1ccccc1	none
CCOc1cccc(CN2CCC(n3nccc3NC(=O)CCCc3ccccc3)CC2)c1	GLP1R inv ag 10µM
O=C(Nc1ccccc1-c1ccccc1)C12CC3CC(CC(C3)C1)C2	GLP1R inv ag 2µM
CCOc1ccc(CNC(=O)c2oc3c(c2C)-c2nn(Cc4cccc(Cl)c4)cc2CC3)cc1	GLP1R inv ag 11µM (no result: GLP-1R agonist)
Cc1cc(C)cc(-n2ccnc2SCC(=O)Nc2ccc(C)c(Cl)c2)c1	GLP1R inv ag 8.9µM
CN(C(=O)c1cnc(N2CCN(c3ncccn3)CC2)c2ccccc12)c1ccc(Cl)cc1	none
COc1ccc(-c2cc3ccccc3n2CC(O)CN2CCOCC2)cc1 (stereo unspecified)	GLP1R inv ag inconclusive
CC1(C)S[C@@H]2[C@H](NC(=O)C(C(=O)Oc3ccc4c(c3)CCC4)c3ccccc3)C(=O)N2[C@H]1C(=O)O (stereo partly specified)	none (no result: GLP1R inv ag, GLP1R cytotox, PTHR1 agonist)
O=C(NC(=S)N1CCN(c2ccc(Cl)cc2[N+](=O)[O-])CC1)c1ccco1	GLP1R cytotox inconclusive
CCOc1ccc(N=C(C)Nc2ccc(OCC)cc2)cc1	none (no result: GLP1R inv ag, GLP1R cytotox, PTHR1 agonist)
COc1ccc(S(=O)(=O)Nc2cc3c(C(C)=O)c(C)oc3c3ccccc23)cc1	GLP1R inv ag inconclusive, GLP1R cytotox inconclusive
CC(C)CC1NC(=O)N(CC(=O)Nc2ccc(OCc3ccccc3)cc2)C1=O (stereo unspecified)	GLP1R inv ag 11µM
Cc1cccc(C)c1-n1c(C)cc(/C=N/NC(N)=S)c1C	GLP1R inv ag 11µM, GLP1R cytotox inconclusive
Clc1ccc(CSc2ncnc3c2ncn3C2CCCCO2)cc1 (stereo unspecified)	GLP1R inv ag 11µM
